Source: PubChem BioAssay (Tox21)
Results filed as inconclusive are left out. A number with no mark means an inactive call. Unless noted, calls come from the whole dose curve. Starred links: 1 amine or outer side, 2 acyl side, 3 side chain; linkers in the order of their positions; H or OH if unused. Positions of bridges follow the written chain, without caps; N, C: chain ends. Non-standard residues stand in square brackets, D forms with d. Residues, ends and D or L forms follow the SMILES beside them. *: point of attachment. X5 = NC1=N[C@@H]([C@H](N[*:1])C(=O)[*:2])C[C@H](O)N1; ΔAla(Z-3-ureido) = NC(=O)N/C=C(\N)C(=O)O; β3hOrn = NCCC[C@H](N)CC(=O)*; Dap = NC[C@H](N)C(=O)O

Molecular target: Estrogen receptor (Homo sapiens) (UniProt P03372)
Sequence (P03372 whole entry, looked up): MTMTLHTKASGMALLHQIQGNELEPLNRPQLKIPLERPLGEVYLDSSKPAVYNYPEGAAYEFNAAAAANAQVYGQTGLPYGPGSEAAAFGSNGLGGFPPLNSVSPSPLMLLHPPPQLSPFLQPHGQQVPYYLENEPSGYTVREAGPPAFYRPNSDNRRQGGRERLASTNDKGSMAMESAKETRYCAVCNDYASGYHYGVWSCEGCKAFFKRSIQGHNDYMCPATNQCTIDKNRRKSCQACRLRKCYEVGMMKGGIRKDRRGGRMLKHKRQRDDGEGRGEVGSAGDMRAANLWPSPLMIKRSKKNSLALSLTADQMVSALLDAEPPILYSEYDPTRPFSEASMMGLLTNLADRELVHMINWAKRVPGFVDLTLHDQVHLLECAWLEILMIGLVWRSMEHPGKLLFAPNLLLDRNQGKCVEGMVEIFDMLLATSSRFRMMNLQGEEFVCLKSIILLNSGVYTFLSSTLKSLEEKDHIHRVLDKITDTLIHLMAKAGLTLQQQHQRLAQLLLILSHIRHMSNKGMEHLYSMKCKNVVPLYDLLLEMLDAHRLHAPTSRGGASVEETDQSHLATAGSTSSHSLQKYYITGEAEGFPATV
Assay: qHTS assay to identify small molecule antagonists of the estrogen receptor alpha (ER-alpha) signaling pathway (AID 743069; active = well fitted curve in the direction sought with a large enough effect in the signal ratio in the repeat runs, not every such curve was filed as active; the % refers to the signal ratio)
Details: HEK293 ER-alpha-UAS-bla, beta-lactamase ratio, antagonist mode; series mostly up to 69.4 µM; activity, negative = inhibition: at the top concentration
Procedure, shortened: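 In this cell-based reporter format, GripTite HEK293 cells harbouring ER-alpha-UAS-bla were grown overnight with 2% charcoal-stripped FBS, dosed with DMSO-dissolved compounds, then challenged with 17beta-estradiol. After 18 hr at 37C, beta-lactamase activity was detected by FRET fluorescence.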
% is set by controls: 0 for no effect and ±100 for the full control effect.

SMILES | activity, negative = inhibition [%]
O=c1[nH]cnc2[nH]cc(CN3CCCCC3)c12 | -25.8
CNC[C@@H]1CC[C@@H](N)[C@@H](O[C@H]2[C@H](O)[C@@H](O[C@H]3OC[C@](C)(O)[C@H](NC)[C@H]3O)[C@H](N)C[C@@H]2N)O1 | -15.1
O=C(NOC[C@H](O)CO)c1ccc(F)c(F)c1Nc1ccc(I)cc1F | -15.1
OCC(O)COc1ccc(Cl)cc1 (centres undefined) | -9.7
CCN(CC)c1ccc(N=Nc2ccc(S(=O)(=O)N(C)C)cc2)c(S(=O)(=O)NCC[n+]2ccccc2)c1 | 11.4
c1ccc2c(CCC3CCNCC3)c[nH]c2c1 | -4.24
CCCCCCCCCCCCCCCC(=O)OC[C@@H](COP(=O)([O-])OCC[N+](C)(C)C)OC(=O)CCCCCCCCCCCCCCC | -13.8
C[N+](C)(CCCCCC[N+](C)(C)C1c2ccccc2-c2ccccc21)C1c2ccccc2-c2ccccc21 | -16.4
CCCCCCCCCCCCCCCCCC(=O)OCCO | -10.7
CO[C@H]1[C@@H](O)[C@H](N)[C@@H](O[C@H]2O[C@H]([C@H](C)N)CC[C@H]2N)[C@H](O)[C@@H]1N(C)C(=O)CN | -13.6
O=C[C@H](O)[C@@H](O)[C@H](O[C@H]1O[C@H](CO)[C@@H](O[C@H]2O[C@H](CO)[C@@H](O)[C@H](O)[C@H]2O)[C@H](O)[C@H]1O)[C@H](O)CO | -6.06
CC(=O)OC[C@H]1O[C@@H](O[C@H]2[C@H](O)[C@@H](OC(=O)c3ccccc3C(=O)O)[C@H](O)O[C@@H]2COC(C)=O)[C@H](O)[C@@H](OC(=O)c2ccccc2C(=O)O)[C@@H]1O | -12.6
CN=C(NC)NCc1ccccc1 | -9.6
CC1(C)S[C@@H]2[C@H](NC(=O)C(C(=O)Oc3ccc4c(c3)CCC4)c3ccccc3)C(=O)N2[C@H]1C(=O)O (some centres undefined) | -19.7
COc1cc(S(C)=O)ccc1-c1nc2ncccc2[nH]1 (centres undefined) | -3.71

System: not listed separately
Assay: qHTS assay to identify small molecule antagonists of the estrogen receptor alpha (ER-alpha) signaling pathway - cell viability counter screen (AID 743074); note: nearly all actives have a fitted effect of over 45% in size
Details: ERalpha-bla HEK293 viability, CellTiter-Glo luminescence, 18 h; series mostly up to 69.4 µM; activity, negative = cytotoxicity: at the top concentration

SMILES | activity, negative = cytotoxicity
CCCN(CC)C(CC)C(=O)Nc1c(C)cccc1C (centres undefined) | 13.2%
Cc1ccc(/C(=C\CN2CCCC2)c2cccc(/C=C/C(=O)O)n2)cc1 | 11.7%
CN[C@@H]1[C@@H](O)[C@@H](O[C@@H]2[C@@H](O)[C@H](OC3OC(CN)=CCC3N)[C@@H](N)C[C@H]2N)OC[C@]1(C)O (some centres undefined) | 11.3% [at 32.6 µM]
Cn1cc(NC(=O)c2cc(NC(=O)c3cc(NC=O)cn3C)cn2C)cc1C(=O)NCCC(=N)N | 18.7%
CS(=O)(=O)Nc1cc2occ(NC=O)c(=O)c2cc1Oc1ccccc1 | 18.6%
C[C@]12C=CC(=O)C=C1CC[C@@H]1[C@@H]2[C@@H](O)C[C@@]2(C)[C@H]1CC[C@]2(O)C(=O)COC(=O)CCC(=O)O | 12.5%
C=C1CC2C3CCC4=CC(=O)C=C[C@]4(C)[C@@]3(F)[C@@H](O)C[C@]2(C)[C@@]1(O)C(=O)COC(C)=O (some centres undefined) | 11%
NCCC(=O)[N-][C@@H](Cc1cnc[nH]1)C(=O)O.[Zn] | 6.58%
C[C@H]1C[C@H]2[C@@H]3CCC4=CC(=O)C=C[C@]4(C)[C@@]3(F)[C@@H](O)C[C@]2(C)[C@@]1(O)C(=O)CCl | 6.09%
CCN(CC)c1ccc(N=Nc2ccc(S(=O)(=O)N(C)C)cc2)c(S(=O)(=O)NCC[n+]2ccccc2)c1 | -9.76%
CCC(C)C(C(=O)OCC[N+](C)(CC)CC)c1ccccc1 (centres undefined) | 11.7%
Cc1c(O)cc2c(c1C)O[C@](C)(CCC[C@H](C)CCC[C@H](C)CCCC(C)C)CC2 | -8.2%
Cc1ccccc1CNc1ncnc2c1ncn2[C@@H]1O[C@H](CO)[C@@H](O)[C@H]1O | -11%
CC(=O)OCC(=O)[C@@]1(O)[C@H](C)C[C@H]2[C@@H]3C[C@H](F)C4=CC(=O)C=C[C@]4(C)[C@H]3[C@@H](O)C[C@@]21C | -7.2%
CC(C)(C)CC(=O)OCC(=O)[C@@]12OC(C)(C)O[C@@H]1C[C@H]1[C@@H]3CCC4=CC(=O)C=C[C@]4(C)[C@@]3(F)[C@@H](O)C[C@@]12C | 22%
CC(=O)N[C@@H](CC(=O)N[C@@H](CCC(=O)O)C(=O)O)C(=O)O | 13.1%
C=C1c2c(Cl)ccc(O)c2C(O)=C2C(=O)[C@]3(O)C(O)=C(C(N)=O)C(=O)[C@@H](N(C)C)[C@@H]3[C@@H](O)[C@H]12 | 11.1% [at 32.6 µM]
Cc1cc(Nc2ccccc2C(=O)O)ccc1Cl | -20.6%
NCCC[C@H](N)CC(=O)N[C@H]1CNC(=O)[C@H]([C@H]2C[C@H](O)NC(N)=N2)NC(=O)/C(=C/NC(N)=O)NC(=O)[C@H](CO)NC(=O)[C@H](CO)NC1=O (β3hOrn-[Dap]SS[ΔAla(Z-3-ureido)][X5]; lactam 1-C) | 13.7%
